Reference: PubChem BioAssay (EPA / NIEHS)
Calls of active or inactive are those of the source. The calls were made as follows: active = hit-call score of the fitted dose curve at least 0.9, where 1 is the maximum; inactive = score below 0.9.

experiment: CCTE_Harrill_HTTr_Apoptosis_MCF7: CCTE's 6-hour Apoptosis Assessment for the High-Throughput Transcriptomics (HTTr) Platform, in MCF-7 cells cultured in DMEM + 10% fetal bovine serum, Harrill Lab (AID 2284011)
Outline: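 MCF-7 cells in DMEM + 10% fetal bovine serum were exposed to chemicals for 6 hours over an eight-point dilution series. Caspase-3/7 activation was imaged by high content imaging with CellEvent Caspase 3/7 Green; bidirectional fitting used DMSO as baseline.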

Compound | outcome | AC50
O=CCCl | inactive | –
C[C@@H]1O[C@@H](O[C@H]2C[C@@H](O)[C@]3(CO)[C@H]4[C@H](O)C[C@]5(C)[C@@H](C6=CC(=O)OC6)CC[C@]5(O)[C@@H]4CC[C@]3(O)C2)[C@H](O)[C@H](O)[C@H]1O | inactive | –
O=[N+]([O-])c1cccc2ccccc12 | inactive | –
O=[N+]([O-])c1ccccc1O | inactive | –
CCN(N=O)C(N)=O | inactive | –
COC(=O)c1cc(Oc2ccc(Cl)cc2Cl)ccc1[N+](=O)[O-] | inactive | –
Nc1ncn[nH]1 | inactive | –
O=NN1CCCCCC1 | inactive | –
CCOCn1c(-c2ccc(Cl)cc2)c(C#N)c(Br)c1C(F)(F)F | inactive | –
C[C@]12CC[C@@H](O)C[C@@H]1CC[C@@H]1[C@@H]2CC[C@]2(C)C(=O)CC[C@@H]12 | inactive | –
O=C1C=CC(=O)c2ccccc21 | – | 60.4 µM (active)
C=CCN=C=S | inactive | –
CCC[CH2][Sn]([Cl])([Cl])[CH2]CCC | inactive | –
O=NN1CCOCC1 | inactive | –
C1CCC(C2CCCCC2)CC1 | inactive | –
N#CS | inactive | –
C[C@H]1C(=O)O[C@@H]2CCN3CC=C(COC(=O)[C@](C)(O)[C@]1(C)O)[C@H]23 | inactive | –
CCCSP(=S)(OCC)Oc1ccc(SC)cc1 (configuration not stated) | inactive | –
CC1CC(=O)O1 (configuration not stated) | inactive | –

Compound | outcome | AC50
CCOP(=S)(OCC)O/N=C(\C#N)c1ccccc1 | inactive | –
CC(C=O)Cc1ccc2c(c1)OCO2 (configuration not stated) | inactive | –
O=c1[nH]c2ccccc2n1C1CCN(CCCC(c2ccc(F)cc2)c2ccc(F)cc2)CC1 | – | 60.9 µM (active)
COc1nn(C(=O)NS(=O)(=O)c2ccccc2OC(F)(F)F)c(=O)n1C | inactive | –
Cc1cccc(C)c1NC(=O)CN1CCCC1=O | inactive | –
OC[C@@H](O)[C@H]1O[C@@H]2O[C@H](C(Cl)(Cl)Cl)O[C@@H]2[C@H]1O | inactive | –
Brc1ccc(Br)cc1 | inactive | –
Oc1c(Br)cc(Br)cc1Br | inactive | –
CCOC(=O)OC1=C(c2cc(C)ccc2C)C(=O)NC12CCC(OC)CC2 (configuration not stated) | inactive | –
N#CCCC(Br)(C#N)CBr (configuration not stated) | inactive | –
CC(C)(C)c1ccc(CCOc2ncnc3ccccc23)cc1 | inactive | –
CCOP(=O)(OCC)OC(=CCl)c1ccc(Cl)cc1Cl | inactive | –
OCCN(CCO)CCO | inactive | –
CC(O)(CS(=O)(=O)c1ccc(F)cc1)C(=O)Nc1ccc(C#N)c(C(F)(F)F)c1 (configuration not stated) | inactive | –
C[CH2][Hg][S]c1ccccc1C(=O)O | inactive | –
Cc1cc(SCc2sc(-c3ccc(C(F)(F)F)c(F)c3)nc2C)ccc1OCC(=O)O | inactive | –
COCC(=O)N(c1c(C)cccc1C)[C@H](C)C(=O)OC | inactive | –
Cc1cc(C(C)(C)c2ccc(O)c(C)c2)ccc1O | inactive | –
